This is an account of results in ChEMBL document CHEMBL1961873, “Compounds: GSK PKIS; Assays: Nanosyn kinase panel” (2012).

The target of assay [1] is T1, Tyrosine-protein kinase receptor TYRO3 (Homo sapiens) (UniProt Q06418).
T1 sequence (whole entry): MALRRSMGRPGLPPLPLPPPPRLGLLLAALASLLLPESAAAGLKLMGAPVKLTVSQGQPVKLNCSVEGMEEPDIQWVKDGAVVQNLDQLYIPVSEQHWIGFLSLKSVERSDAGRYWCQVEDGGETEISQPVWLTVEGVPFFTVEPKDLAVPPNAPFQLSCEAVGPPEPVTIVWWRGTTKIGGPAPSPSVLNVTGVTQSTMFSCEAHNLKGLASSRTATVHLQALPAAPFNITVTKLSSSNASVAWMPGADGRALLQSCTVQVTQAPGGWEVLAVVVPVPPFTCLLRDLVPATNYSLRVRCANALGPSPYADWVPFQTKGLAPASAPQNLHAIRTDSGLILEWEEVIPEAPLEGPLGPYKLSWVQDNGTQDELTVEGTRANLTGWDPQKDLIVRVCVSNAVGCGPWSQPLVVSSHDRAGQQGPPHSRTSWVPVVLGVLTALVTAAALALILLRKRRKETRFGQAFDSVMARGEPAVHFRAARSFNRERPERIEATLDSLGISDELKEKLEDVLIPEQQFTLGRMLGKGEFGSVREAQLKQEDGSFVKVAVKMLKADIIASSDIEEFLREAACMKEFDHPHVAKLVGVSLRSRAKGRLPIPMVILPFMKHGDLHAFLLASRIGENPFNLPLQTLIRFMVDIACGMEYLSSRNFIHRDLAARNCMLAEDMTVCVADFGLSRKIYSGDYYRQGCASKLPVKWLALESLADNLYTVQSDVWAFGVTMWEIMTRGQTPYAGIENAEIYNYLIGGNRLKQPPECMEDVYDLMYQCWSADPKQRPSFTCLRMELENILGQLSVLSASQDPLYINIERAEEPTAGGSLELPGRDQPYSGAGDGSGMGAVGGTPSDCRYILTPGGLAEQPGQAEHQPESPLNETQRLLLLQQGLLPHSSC
As to conditions: at 1 µM.

Assay [2] has as its target Tyrosine-protein kinase Yes (Homo sapiens) (UniProt P07947). Conditions: at 0.1 µM.
For assay [3] the target is unchanged. Conditions: at 1 µM.
Assay [4] concerns the target T2, Tyrosine-protein kinase ZAP-70 (Homo sapiens) (UniProt P43403).
T2 sequence (whole entry): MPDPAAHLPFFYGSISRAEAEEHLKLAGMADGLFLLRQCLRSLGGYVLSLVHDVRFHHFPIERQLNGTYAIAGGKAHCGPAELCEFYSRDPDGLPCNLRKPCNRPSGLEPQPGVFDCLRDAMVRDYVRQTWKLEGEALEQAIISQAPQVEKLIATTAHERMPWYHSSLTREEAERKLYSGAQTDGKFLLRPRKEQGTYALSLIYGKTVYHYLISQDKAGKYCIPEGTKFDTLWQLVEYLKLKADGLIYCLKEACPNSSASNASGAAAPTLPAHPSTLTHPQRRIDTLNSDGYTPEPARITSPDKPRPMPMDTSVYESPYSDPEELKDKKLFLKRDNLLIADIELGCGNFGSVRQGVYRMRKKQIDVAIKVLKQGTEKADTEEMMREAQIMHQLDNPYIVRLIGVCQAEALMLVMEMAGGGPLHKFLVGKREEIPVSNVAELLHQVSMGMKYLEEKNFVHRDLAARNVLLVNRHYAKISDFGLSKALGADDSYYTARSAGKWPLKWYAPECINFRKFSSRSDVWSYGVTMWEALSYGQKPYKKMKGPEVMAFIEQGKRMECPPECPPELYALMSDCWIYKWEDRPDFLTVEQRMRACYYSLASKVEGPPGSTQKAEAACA
As to conditions: at 0.1 µM.

For assay [5], the target named is T2, Tyrosine-protein kinase ZAP-70 (Homo sapiens). As to conditions: at 1 µM.
The target in assay [6] is Serine/threonine-protein kinase B-raf (Homo sapiens) (UniProt P15056). As to conditions: at 0.1 µM.
For assay [7] the target is unchanged. As to conditions: at 1 µM.
In assay [8] the test system is Serine/threonine-protein kinase B-raf (Homo sapiens), P15056 [V600E]. Conditions: at 0.1 µM.
The test system is the same in assay [9]. Conditions: at 1 µM.
For assay [10], the target named is RAF proto-oncogene serine/threonine-protein kinase (Homo sapiens) (UniProt P04049). As to conditions: at 0.1 µM.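 Further: values are mean CRAF kinase inhibition from profiling of the GSK Published Kinase Inhibitor Set.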
Sequence of RAF proto-oncogene serine/threonine-protein kinase (Homo sapiens) (P04049 whole entry): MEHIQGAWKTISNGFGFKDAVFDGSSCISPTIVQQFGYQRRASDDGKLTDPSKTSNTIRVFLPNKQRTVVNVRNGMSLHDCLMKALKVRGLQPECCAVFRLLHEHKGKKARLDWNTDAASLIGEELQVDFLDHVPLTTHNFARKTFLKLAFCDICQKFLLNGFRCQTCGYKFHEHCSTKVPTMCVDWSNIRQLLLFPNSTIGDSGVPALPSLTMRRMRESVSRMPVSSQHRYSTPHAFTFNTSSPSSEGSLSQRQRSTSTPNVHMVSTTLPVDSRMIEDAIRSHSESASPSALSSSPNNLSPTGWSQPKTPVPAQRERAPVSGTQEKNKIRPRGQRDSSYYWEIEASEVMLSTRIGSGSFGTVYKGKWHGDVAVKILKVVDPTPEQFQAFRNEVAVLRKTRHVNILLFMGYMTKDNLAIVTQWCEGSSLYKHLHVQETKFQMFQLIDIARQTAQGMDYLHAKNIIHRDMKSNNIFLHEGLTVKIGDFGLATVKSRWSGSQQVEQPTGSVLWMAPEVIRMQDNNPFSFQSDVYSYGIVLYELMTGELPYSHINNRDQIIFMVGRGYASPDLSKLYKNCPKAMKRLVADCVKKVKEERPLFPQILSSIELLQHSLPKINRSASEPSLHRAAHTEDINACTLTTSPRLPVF

Sequence of Serine/threonine-protein kinase B-raf (Homo sapiens), P15056 [V600E] (P15056 whole entry V600E): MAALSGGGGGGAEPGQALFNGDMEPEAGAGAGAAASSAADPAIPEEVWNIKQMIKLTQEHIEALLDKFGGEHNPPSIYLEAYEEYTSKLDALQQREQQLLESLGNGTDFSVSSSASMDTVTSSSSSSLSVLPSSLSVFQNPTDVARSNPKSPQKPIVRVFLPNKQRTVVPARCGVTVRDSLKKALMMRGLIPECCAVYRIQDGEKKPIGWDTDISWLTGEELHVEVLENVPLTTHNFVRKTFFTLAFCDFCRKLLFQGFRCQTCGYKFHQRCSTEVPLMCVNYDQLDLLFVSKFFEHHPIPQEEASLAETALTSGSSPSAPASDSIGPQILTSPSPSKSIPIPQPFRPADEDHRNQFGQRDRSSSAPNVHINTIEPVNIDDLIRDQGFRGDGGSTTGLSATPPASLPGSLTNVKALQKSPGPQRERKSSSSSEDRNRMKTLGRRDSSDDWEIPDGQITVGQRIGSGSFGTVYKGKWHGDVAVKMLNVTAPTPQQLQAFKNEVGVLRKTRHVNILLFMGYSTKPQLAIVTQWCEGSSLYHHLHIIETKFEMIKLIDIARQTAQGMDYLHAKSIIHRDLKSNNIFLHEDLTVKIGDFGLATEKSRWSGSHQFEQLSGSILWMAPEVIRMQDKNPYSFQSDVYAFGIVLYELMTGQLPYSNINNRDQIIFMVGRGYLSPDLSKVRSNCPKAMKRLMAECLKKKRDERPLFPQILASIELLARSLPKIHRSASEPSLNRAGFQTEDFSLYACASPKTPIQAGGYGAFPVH
Sequence of Tyrosine-protein kinase Yes (Homo sapiens) (P07947 2-543 limits assumed): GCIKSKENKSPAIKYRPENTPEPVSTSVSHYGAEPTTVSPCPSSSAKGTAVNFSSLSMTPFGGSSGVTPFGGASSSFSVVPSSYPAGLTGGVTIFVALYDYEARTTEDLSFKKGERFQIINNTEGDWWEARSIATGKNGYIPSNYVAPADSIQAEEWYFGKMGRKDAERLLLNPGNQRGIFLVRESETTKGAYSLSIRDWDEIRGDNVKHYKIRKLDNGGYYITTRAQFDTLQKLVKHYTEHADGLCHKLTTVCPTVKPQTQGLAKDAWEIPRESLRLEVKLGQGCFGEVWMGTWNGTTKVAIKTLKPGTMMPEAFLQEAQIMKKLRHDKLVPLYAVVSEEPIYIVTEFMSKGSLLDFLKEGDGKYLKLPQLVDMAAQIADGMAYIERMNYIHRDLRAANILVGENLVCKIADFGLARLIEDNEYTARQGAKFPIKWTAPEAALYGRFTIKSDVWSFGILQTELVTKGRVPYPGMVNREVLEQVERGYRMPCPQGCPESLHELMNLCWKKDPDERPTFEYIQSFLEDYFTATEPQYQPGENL
Sequence of Serine/threonine-protein kinase B-raf (Homo sapiens) (P15056 whole entry): as the sequence (P15056 whole entry V600E) above, with E600V counted along it

For `Cc1ccc2c(c1)/C(=N/Nc1ccc(S(N)(=O)=O)cc1)C(=O)N2`, the inhibition (usually the change of the read-out against control, counted positive when it falls) is 0.35% in assay [1]; -0.04% in assay [2]; 5.49% in [3]; 1.31% in assay [4]; 1.47% in assay [5]; 0.51% in [6]. Moreover, the inhibition in assay [7] is 3.31%; in [8], 0.4%; in assay [9] it was 3.37%; in assay [10], 0.26%.

With `Cc1ccc2c(-c3ccnc(Nc4ccc5c(c4)OCCO5)n3)c(-c3ccc(C(F)(F)F)cc3)nn2n1`, the inhibition was 2.41% in assay [1]; 6.79% in assay [2]; 46.8% in [3]; -2.2% in assay [4]; 1.38% in [5]; 0.83% in [6]. Besides, the inhibition worked out at 1.14% in [7], 0.62% in assay [8], 1.44% in [9] and 4.51% in assay [10].

For `COc1ccc(-c2nn3ncccc3c2-c2ccnc(Nc3cccc(C(F)(F)F)c3)n2)cc1`, the inhibition in assay [1] is 4.06%; in assay [2], 26.3%; in [3], 79.8%; in [4], -0.73%; in assay [5], 1.1%; in assay [6] it was 4.3%. For the same molecule, the inhibition in assay [7] is 6.08%; in assay [8] it was 4.63%; in [9], 4.39%; in [10], -2.4%.

On to `C[C@@H](Oc1cc(-n2cnc3ccc(OC[C@@H](O)CO)cc32)sc1C(N)=O)c1ccccc1Cl`, for which the inhibition in assay [1] was 1.84%; in assay [2], -2.39%; in assay [3], 4.27%; in assay [4] it was -0.38%; in assay [5] it was -0.42%; in [6] it was -1.12%. The inhibition was -0.85% in assay [7], -2.35% in assay [8], 0.01% in [9] and -4.77% in [10].

In the case of `O=C1Nc2ccccc2/C1=C/Nc1ccc2[nH]c(=O)[nH]c2c1`, the inhibition in assay [1] amounted to 21.6%; in [2], 6.92%; in assay [3], 27.2%; in assay [4], 3.11%; in [5], 7.45%; in assay [6], 9.63%. Further, the inhibition in assay [7] worked out at 10.4%; in assay [8] it was 8.7%; in assay [9], 8.75%; in assay [10] it was 0.68%.

Turning to `c1ccc(Nc2ncc(-c3ccccc3)o2)cc1`, the inhibition in assay [1] was 6.84%; in assay [2] it was 2.4%; in assay [3] it was 6.64%; in assay [4] it was -1.32%; in assay [5], 1.41%; in assay [6] it was 5.93%. The inhibition was 7.7% in assay [7], 5.02% in [8], 4.39% in [9] and 2.39% in assay [10].

Turning to `COc1cc(/C=N/Nc2ncnc3c2cnn3C(C)C)ccc1O`, the inhibition in assay [1] turned out to be 25.9%; in [2], 11.9%; in assay [3], 50.8%; in assay [4], 1.87%; in assay [5], 4.45%; in [6] it was 2.16%. Moreover, the inhibition in assay [7] is 2.26%; in [8], 2.21%; in assay [9] it was 1.64%; in [10], 9.62%.

Consider `Nc1ccc(C#Cc2cncnc2Nc2ccc(OCc3cccc(F)c3)c(Cl)c2)cc1`, for which the inhibition is 3.64% in [1]; 1.94% in [2]; 8.1% in [3]; -0.01% in assay [4]; -1.74% in [5]; 4.78% in [6]. Besides, the inhibition is 3.99% in [7], 4.21% in assay [8], 3.42% in [9] and -3.06% in [10].

As for `N#Cc1c(NC(=O)c2ccccc2F)sc2c1CCCC2`, the inhibition was -1.16% in assay [1]; 2.43% in assay [2]; -1.67% in assay [3]; -3.51% in assay [4]; 0.2% in assay [5]; -1.34% in assay [6]. Besides, the inhibition in [7] is -1.56%; in assay [8], -0.04%; in assay [9], 1.18%; in assay [10], -2.08%.

In the case of `COC(=O)c1cncc(/C=C/c2c(C)cc(O)cc2C)c1`, the inhibition was 7.16% in assay [1]; 4.43% in assay [2]; 18.8% in [3]; 2.93% in assay [4]; -0.01% in assay [5]; 6.07% in [6]. Also, the inhibition is 9.71% in assay [7], 5.41% in assay [8], 8.24% in assay [9] and 1.93% in assay [10].

On to `C[C@@H](Oc1cc(-n2cnc3ccc(OCC4CCN(C)CC4)cc32)sc1C(N)=O)c1ccccc1C(F)(F)F`, for which the inhibition in assay [1] was 6.92%; in [2] it was 4.36%; in assay [3], 13.2%; in assay [4] it was -2.7%; in assay [5], -1.19%; in assay [6] it was -0.94%. Moreover, the inhibition in assay [7] is -2.8%; in [8], -0.73%; in assay [9], 0.84%; in assay [10], 12.6%.

`NC(=O)c1cccc(Nc2nccc(Nc3cccc(F)c3)n2)c1`: the inhibition in assay [1] was 57%; in [2], 4.5%; in assay [3] it was 22.5%; in [4], -0.99%; in [5], 4.21%; in assay [6], 0.82%. For the same molecule, the inhibition in [7] is 3.59%; in assay [8] it was 1.61%; in assay [9], 3.25%; in assay [10] it was 0.33%.

For the molecule `NS(=O)(=O)c1ccc(Nc2cc(-c3cccc(O)c3)n[nH]2)cc1`, the inhibition in assay [1] was found to be 9.19%; in [2] it was 2.39%; in assay [3] it was 5.84%; in assay [4] it was 4.04%; in [5], 6.29%; in assay [6] it was 7.97%. The inhibition in assay [7] turned out to be 8.05%; in [8] it was 6.98%; in [9] it was 6.29%; in assay [10], 1.44%.

On to `CN(c1ccc(NC(=O)Nc2ccc(OC(F)(F)F)cc2)cc1)c1ccnc(Nc2cccc(S(N)(=O)=O)c2)n1`, for which the inhibition is 27.2% in assay [1]; 15.5% in assay [2]; 65.2% in assay [3]; -0.16% in assay [4]; 3.87% in assay [5]; 5.02% in assay [6]. For the same molecule, the inhibition is 22.7% in assay [7], 4.82% in assay [8], 18% in [9] and -2.25% in [10].

For `Nc1nccc(-c2c(-c3ccc(F)cc3)ncn2CCCN2CCOCC2)n1`, the inhibition is 5.61% in assay [1]; 2.87% in [2]; 9.05% in [3]; -2.08% in assay [4]; 1.23% in assay [5]; 5.83% in [6]. In addition, the inhibition in assay [7] was 6.07%; in assay [8], 6.08%; in [9] it was 7.12%; in assay [10], 11.6%.

As for `CN(C)c1cc2c(Nc3ccc4c(cnn4Cc4ccccc4)c3)ncnc2cn1`, the inhibition came out at 7.51% in [1]; 13.5% in assay [2]; 49.8% in assay [3]; 2.63% in assay [4]; 5.85% in [5]; 3.72% in assay [6]. The inhibition in assay [7] was determined as 3.71%; in assay [8] it was 4.74%; in [9], 4.34%; in assay [10], 1.64%.
